Our source for the Potency values is PubChem BioAssay (NCATS).

Records with an inconclusive call do not appear. The source made the active and inactive calls. Calls follow the shape of the full dose curve. Bounds are passed on as bounds.
Potency is read from the fitted curve at half-maximal effect.

The nature of this assay: Cell Viability - SK-N-SH (AID 435).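 Also: compound exposure lasted 40 h at 37 °C.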 To be noted: SK-N-SH neuroblastoma cell viability qHTS. An excerpt:
NIH Chemical Genomics Center [NCGC]
NIH Molecular Libraries Screening Centers Network [MLSCN]
National Institutes of Environmental Health Sciences [NIEHS]
National Toxicology Program [NTP]
We have developed a 1536-well cell-based assay for quantitative high throughput screening (qHTS) against a number of cell lines to determine in vitro cytotoxicity of small molecules. This particular assay uses the SK-N-SH cell line which is derived from human neuroblastoma.
NCGC Assay Protocol Summary:
The CellTiter-Glo luminescent cell viability assay (Promega) is a homogeneous method to measure the number of viable cells in culture. The end point readout of this assay is based on quantitation of intracellular ATP, an indicator of metabolic activity, using the luciferase reaction. Luciferase catalyzes the oxidation of beetle Luciferin to oxyluciferin and light in the presence of ATP. The luminescent signal is proportional to amount of ATP present.
Using the CellTiter-Glo luminescent cell viability assay, the amount of cellular ATP was measured in the SK-N-SH cell line with complete culture medium following compound treatment for 40 hours. The assay was performed in opaque white Kalypsys 1536-well plates. In the screen, tamoxifen and doxorubicin were used as positive controls. Library compounds were measured for their ability to cause acute toxicity in the cell line, as reflected by a decrease in intracellular ATP levels, in a concentration-dependent manner. Data were normalized to the controls for basal activity (DMSO only) and 100% inhibition (100 uM tamoxifen). AC50 values were determined from concentration-response data modeled with the standard Hill equation.
qHTS protocol fo CellTiter Glo SK-N-SH cellular assay
[Step] [Parameter] [Value] [Description]
1. Reagent; 5 uL; 1500 SK-N-SH cells/well
2. Time; 5 hr; 37 °C incubation
4. Controls; 23 nL; Tamoxifen 0.34 uM to 100 uM & Doxorubicin 0.02 nM to 100 uM
5. Time; 40 hr; 37 °C incubation
6. Reagent; 5 uL; CellTiter Glo reagent
7. Time; 20 min; Room Temperature
8. Detection; Luminescence; Viewlux plate reader
Keywords: cell viability, cytotoxicity, SK-N-SH cell line, luminescence, NTPHTS, NTPHTS_NCGC, NIEHS, EPA, DSSTox, MLSMR, MLSCN, NIH Roadmap, qHTS, NCGC
`Brc1cc(Oc2cc(Br)c(Br)c(Br)c2Br)c(Br)c(Br)c1Br`: the Potency is > 92 µM (inactive).

In the case of `C1CCCNCC1`, the Potency is > 92 µM (inactive).

As for `C=CC(=O)CC`, the Potency was > 92 µM (inactive).

`c1ccc(CSCc2ccccc2)cc1`: the Potency was > 92 µM (inactive).

As for `Nc1cc(C(=O)O)c(O)c(S(=O)(=O)O)c1`, the Potency is > 92 µM (inactive).

On to `CCOC(=O)C1OC1c1ccccc1` (stereo not given), for which the Potency was > 92 µM (inactive).

As to `Nc1ccccc1O`, the Potency was > 92 µM (inactive).

Take `Cc1c(C(=O)O)c(O)cc2c1C(=O)c1c(O)c([C@H]3O[C@H](CO)[C@@H](O)[C@H](O)[C@H]3O)c(O)c(O)c1C2=O`: the Potency was 38.2 µM (active).

Turning to `Nc1cc([N+](=O)[O-])ccc1O`, the Potency is > 92 µM (inactive).

Consider `Brc1ccc(-c2ccccc2)cc1`, for which the Potency was > 92 µM (inactive).

Take `Cc1ccccc1OCC1CO1` (stereo not given): the Potency is > 92 µM (inactive).

For `COc1ccc(C(=O)Nc2ccccc2)cc1[N+](=O)[O-]`, the Potency is > 92 µM (inactive).

Take `OC1CCCCC1`: the Potency was > 92 µM (inactive).

Consider `Cc1ccc(N)cc1[N+](=O)[O-]`, for which the Potency was > 92 µM (inactive).

On to `COc1ccc([N+](=O)[O-])cc1N`, for which the Potency is > 92 µM (inactive).

With `O=C(O)/C=C/c1ccc(/C=C/C(=O)O)cc1`, the Potency was > 92 µM (inactive).

As to `O=c1[nH]ncc2ccccc12`, the Potency is > 92 µM (inactive).

`O=CC(=O)c1ccccc1`: the Potency is > 92 µM (inactive).

Consider `CCN(CC)c1ccc2c(C)cc(=O)oc2c1`, for which the Potency was > 92 µM (inactive).

In the case of `CCCCC(CC)COC(=O)COc1ccc(Cl)cc1Cl` (stereo not given), the Potency is > 92 µM (inactive).

On to `OCC(CO)(CBr)CBr`, for which the Potency was > 92 µM (inactive).

On to `Nc1ccc(N=Nc2ccccc2)c(N)c1`, for which the Potency is > 92 µM (inactive).

In the case of `CC(C)COC(=O)COc1cc(Cl)c(Cl)cc1Cl`, the Potency is > 92 µM (inactive).

As for `CC(=O)c1ccc(Cl)c(Cl)c1Cl`, the Potency was > 92 µM (inactive).

As for `O=[N+]([O-])c1ccc(F)cc1F`, the Potency was > 92 µM (inactive).

With `C[Si](C)(C)Cl`, the Potency was > 92 µM (inactive).

For the molecule `CCCCCCCCOc1ccc(C(=O)O)cc1`, the Potency is > 92 µM (inactive).

With `CCc1ccc(C(c2ccc(CC)cc2)C(Cl)Cl)cc1`, the Potency is > 92 µM (inactive).

With `C[C@@H]1CC2(OC(O)[C@]3(C)O[C@H]23)O[C@H]2C[C@@]3(C)[C@@H]4CC[C@H]5C(C)(C)C(O[C@@H]6OC[C@@H](O)[C@H](O)[C@H]6O)CC[C@@]56C[C@@]46CC[C@]3(C)[C@@H]12` (stereo not given in full), the Potency was > 92 µM (inactive).

On to `C=CC(C)(O)CCCC(C)CCCC(C)CCCC(C)C` (stereo not given), for which the Potency is > 92 µM (inactive).

For the molecule `c1ccc2c(c1)ccc1ccccc12`, the Potency was > 92 µM (inactive).

For `Brc1cc(Br)c(Oc2cc(Br)c(Br)cc2Br)cc1Br`, the Potency is > 92 µM (inactive).

As for `CCCCCCCCC1CO1` (stereo not given), the Potency was > 92 µM (inactive).

Turning to `CCCCC(CC)COCCCN` (stereo not given), the Potency is > 92 µM (inactive).

`CCCCNCC`: the Potency was > 92 µM (inactive).

On to `CC(/C=C/C=C(C)/C=C/C(=O)O)=C\C=C\C=C(C)\C=C\C=C(C)\C=C\C(=O)O`, for which the Potency was > 92 µM (inactive).

As for `Cc1cc2nc(N)sc2cc1C`, the Potency was > 92 µM (inactive).

`O=C(OCc1ccccc1)c1ccccc1O`: the Potency is > 92 µM (inactive).

Turning to `Cc1ccc(S(N)(=O)=O)cc1`, the Potency was > 92 µM (inactive).

With `Cc1cccnc1`, the Potency was > 92 µM (inactive).
